Cruzain inh Det = cruzain (T. cruzi) inhibition with detergent; P25779; purified cruzain, Z-FR-AMC fluorescence, 0.01% Triton; Potency, µM, hits mostly inhibitors; actives 0.43% (n = 200,000); AID 1478; note: nearly all actives have a fitted effect of over 40% in size
Target sequence (P25779 123-467 limits assumed): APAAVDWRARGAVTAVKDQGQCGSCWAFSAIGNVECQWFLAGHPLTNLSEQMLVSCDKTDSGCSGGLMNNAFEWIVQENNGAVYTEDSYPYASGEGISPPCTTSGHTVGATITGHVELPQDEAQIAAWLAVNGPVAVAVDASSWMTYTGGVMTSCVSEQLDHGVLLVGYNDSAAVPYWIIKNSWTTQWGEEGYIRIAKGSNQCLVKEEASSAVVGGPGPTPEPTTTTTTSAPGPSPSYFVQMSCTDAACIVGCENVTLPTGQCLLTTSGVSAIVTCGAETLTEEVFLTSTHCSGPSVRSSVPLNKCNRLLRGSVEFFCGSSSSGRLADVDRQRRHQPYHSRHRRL
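Z-FR-AMC hydrolysis (2 uM substrate) by cruzain (1.5 nM) monitored kinetically at ex 360/em 450 nm after 15 min room-temperature compound exposure; 0.01% Triton X-100, pH 5.5, 5 mM DTT.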
Cruzain inh noDet = cruzain (T. cruzi) inhibition without detergent; actives 2.3% (n = 200,000); AID 1476; P25779; Potency, µM, actives largely listed as inhibitors; purified cruzain, Z-FR-AMC fluorescence, no detergent; note: nearly all actives have a fitted effect of over 40% in size
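Purified cruzain at 1.5 nM, pre-incubated 15 min with compound at room temperature in 100 mM sodium acetate pH 5.5, 5 mM DTT, 0.00005% Triton X-100. Reaction started with 2 uM Z-FR-AMC; AMC fluorescence increase over 60 s gives rate.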
Each line names hits and unclear results; the compound was inactive in the other large screens. Hits are enriched below; roughly 2.5% of the tested compounds scored in any of these assays. Calls come from the whole dose curve; as a rule, active = well fitted curve in the direction sought with a large enough effect; inconclusive = small, poorly fitted or top-dose-only effect, or another doubt; inactive = no such curve, though single readings can be large; an effect the other way counts as inactive or inconclusive.

CCSc1nnc(NC(=O)c2ccccn2)s1	none
COc1ccccc1CNC(=O)c1ccc2c(c1)N(Cc1ccc(C)cc1)CCS2	Cruzain inh noDet inconclusive
COc1ccc(-c2nn(C)c3sc(C(=O)Nc4cc(OC)c(OC)c(OC)c4)cc23)cc1OC	Cruzain inh noDet inconclusive
Nc1cccc(C2=Nc3cccc4cccc(c34)N2)c1	Cruzain inh noDet 7.9µM
Cc1cccc(NC(=O)c2c(NC(=O)c3ccccc3)sc3c2CCCC3)c1	none
CCNc1ncc2nc(-c3ccc(Cl)cc3)c(=O)n(Cc3cccc(OC)c3)c2n1	none
COc1ccc(C(=O)c2c(N)c(-c3nc(-c4ccccc4)cs3)c3ccccn23)cc1	Cruzain inh noDet 7.9µM
COc1ccc(C2C=C(c3ccccc3)Nc3nc(NC(=O)/C=C/c4ccc(Cl)cc4)nn32)cc1 (stereo unspecified)	none
Cc1[nH]c2ccccc2c1CCNC(=O)c1ccc2c(c1[N+](=O)[O-])C(=O)c1ccccc1C2=O	Cruzain inh noDet 10µM
CCOc1ccccc1Nc1nc(-c2sc(NC(=O)c3cccc(Cl)c3)nc2C)cs1	Cruzain inh noDet 6.3µM
CCOC(=O)C12CC1/C(=N/O)c1ccccc1O2 (stereo unspecified)	none
CSc1nsc(/C=C/Nc2ccc(C)cc2)c1C#N	Cruzain inh noDet 3.2µM
Cc1csc(NC(=O)CSc2nnc(C)n2Cc2ccco2)n1	none
COc1cccc(-c2ccc3c(N)c(C(=O)c4ccc(Cl)cc4)sc3n2)c1	Cruzain inh noDet 7.9µM
CCN1CCc2nc(NC(=O)CC(c3ccccc3)c3ccccc3)sc2C1	Cruzain inh noDet 32µM
C(=N\Nc1nc(-c2ccccc2)cs1)/c1ccco1	Cruzain inh noDet inconclusive
O=c1c2c(n3nnnc3n1Cc1ccccc1)-c1ccccc1CC21CCCC1	Cruzain inh noDet 25µM
Cc1ccc(-c2nc3ccccc3o2)cc1NC(=S)NC(=O)c1cc2ccccc2o1	Cruzain inh noDet 6.3µM
O=C(NCc1cccc(Cl)c1)c1cc2ccc3cccnc3c2[nH]1	none
CCc1ccc(N2C(=O)C(Cl)=C(N3CCOCC3)C2=O)cc1	none
COc1cccc(-c2csc(-c3c(N)c(C(=O)c4ccc5c(c4)OCO5)n4ccccc34)n2)c1	Cruzain inh noDet 3.2µM
Cc1ccc(NC(=S)NC(=O)c2ccc(F)cc2)cc1S(=O)(=O)Nc1ccccc1Cl	Cruzain inh noDet inconclusive
COc1cc(NS(=O)(=O)c2ccc3c(c2)CCCN3C(C)=O)cc(OC)c1OC	none
COc1ccc2c(c1)CCc1sc(NC(=O)c3ccc(C)cc3)nc1-2	none
CCC[C@@H]1C[C@@]1(CCC)C(NP(=O)(c1ccccc1)c1ccccc1)c1ccc(Cl)cc1 (stereo partly specified)	none
Cc1ccc(-c2csc(NC(=O)COc3ccc(N(C)S(=O)(=O)c4ccc(C)cc4)cc3)n2)cc1	Cruzain inh noDet 6.3µM
COc1ccc(CCNC(=O)c2cc3c(s2)-c2c(C)cccc2OC3)c(OC)c1	Cruzain inh noDet inconclusive
C/C(CC(=O)Nc1cccc(Cl)c1)=N\NC(=O)Cc1ccc(Cl)cc1	none
CO[C@@H]1[C@@H]2OP(=O)(O)OC[C@H]2O[C@H]1n1c(Sc2ccc(Cl)cc2)nc2c(N)ncnc21	none
O=C(NC1CCCC1)c1ccc(CSc2nc3ccncc3n2Cc2ccccc2F)cc1	none
COc1ccccc1NC(=S)NC1CCC(CC2CCC(NC(=S)Nc3ccccc3OC)CC2)CC1 (stereo unspecified)	Cruzain inh noDet 4µM
COc1ccc(-c2csc(N3C(=O)CNC3=S)n2)cc1	Cruzain inh noDet inconclusive
O=C(c1ccc2c(c1)N(Cc1cccc(Cl)c1)C(=O)c1ccccc1S2=O)N1CCN(c2cccc(C(F)(F)F)c2)CC1 (stereo unspecified)	Cruzain inh noDet 25µM
CSCC[C@H](NC(=O)OC(C)(C)C)c1nnc(SCc2ccccc2)o1	none
NC(=O)c1c(NC(=O)c2ccc(S(=O)(=O)N(CCCl)CCCl)cc2)sc2c1CCCCC2	Cruzain inh noDet 4µM
COc1ccc(-c2csc(NC(=O)COc3ccc(N(C)S(=O)(=O)c4ccc(C)cc4)cc3)n2)cc1	Cruzain inh noDet 7.9µM
COc1ccc(NC(=O)CSc2ncc(-c3ccc(F)cc3)n2Cc2ccco2)cc1	none
CCCNC(=O)c1cc(-c2ccco2)on1	none
CCOC(=O)c1cc(-c2ccc(C)cc2)n(CCC(=O)NCCc2ccc(C)cc2)c1C	none
Cn1c(SCc2ccc(C(F)(F)F)cc2)nc2c([nH]c3ccccc32)c1=O	none
CCOc1ccc(C(=O)c2c(N)c(-c3nc(-c4ccc(OCC)cc4)cs3)c3ccccn23)cc1	none
COc1cccc(CNC(=O)C2CCN(C(=O)c3cnn(-c4ccccc4)c3-n3cccc3)CC2)c1	Cruzain inh noDet inconclusive
Cc1cccc(NC(=O)Cn2c(=O)n(Cc3ccc(C(=O)NCc4ccc5c(c4)OCO5)cc3)c(=O)c3ccccc32)c1	Cruzain inh noDet 4µM
CS(=O)(=O)N1CCN(c2ccccc2NC(=O)c2ccc(Cl)cc2)CC1	none
CN(C)c1oc(-c2ccc(OCc3ccc(Cl)cc3)cc2)nc1C#N	Cruzain inh Det inconclusive, Cruzain inh noDet 20µM
COc1ccc(C(=O)N2CCC3(CCCN(Cc4ccncc4)C3)CC2)cc1	none
Cc1ccccc1Nc1nc(CSc2nnnn2-c2ccccc2)cs1	Cruzain inh noDet 20µM
O=C(Nc1nc(-c2ccccc2)cs1)c1cccnc1	none
COc1ccc2c(c1)O[C@H](c1ccc3c(c1)OCO3)[C@@H](OC(=O)NCc1ccco1)C2=O	none
O=C1C(Cl)=C(N2CCOCC2)C(=O)N1c1cccc(Cl)c1	Cruzain inh Det 13µM, Cruzain inh noDet 13µM
CC(=O)Nc1ccc2nc3c(=O)[nH]c(=O)[nH]c3nc2c1	none
O=C1OCCN1C(=O)[C@H]1[C@H](c2ccc([N+](=O)[O-])cc2)C(c2ccccc2)=NN1c1ccccc1	Cruzain inh noDet inconclusive
COc1ccc(Nc2c3c(nc4nncn24)CCC3)cc1Cl	none
CS(=O)(=O)N1CCN(c2ccccc2NC(=O)c2ccc3ccccc3c2)CC1	Cruzain inh noDet 20µM
O=C(c1ccc2c(c1)N(Cc1cccc(Cl)c1)C(=O)c1ccccc1S2(=O)=O)N1CCCCC1	none
CCC(=O)N1CCc2cc(S(=O)(=O)NCCC(=O)Nc3ccc(C)cc3C)ccc21	none
CCOC(=O)c1ccc(N2C(=O)c3n[nH]c(-c4cccs4)c3C2c2ccc(C)cc2)cc1 (stereo unspecified)	none
CCCOc1ccc(C(=O)NNC(=S)NC(=O)c2cc(-c3ccc(Cl)cc3)nc3ccccc23)cc1	Cruzain inh noDet inconclusive
O=C1/C(=C/c2ccc([N+](=O)[O-])cc2)C=C(c2ccccc2)N1c1ccccc1	Cruzain inh noDet 13µM
CN(C)/C=C(\C=N\OCc1ccc(Cl)cc1Cl)C(=O)Nc1ccc(Cl)c(Cl)c1	Cruzain inh noDet 20µM
CC(C)(C)c1ccc(C2NC(=O)c3n[nH]c(-c4cccs4)c32)cc1 (stereo unspecified)	none
Cc1cc(=O)n(Cc2c(F)cccc2Cl)c2c1c(C)nn2-c1cccc(F)c1	none
COc1ccccc1N1CCN(S(=O)(=O)c2cc(C(=O)Nc3ccc(Oc4ccccc4)cc3)ccc2F)CC1	Cruzain inh noDet 7.9µM
